Structures are written as SMILES. Several values for one entry are separate records, joined by “and”; a condition that tells them apart may be missing. Equal values may be shown once. Results filed as inconclusive are left out. Where a structure was tested more than once in an assay, its records may differ in their call. Activity calls are given as the source filed them. Rule for the calls, unless noted: active = hit-call score of the fitted dose curve at least 0.9, where 1 is the maximum; inactive = score below 0.9.

Read-out in one test: CD40, CD40 (gene 958)
The test can be described thus: BSK_IMphg_CD40: BioMAP Diversity Plus: IMphg Assay for CD40 Biomarker Activity (AID 2284288). The note with it: primary human endothelial cells with macrophages. Summed up: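 ELISA read-out of cell-surface CD40 at 24 h in human venular endothelial cell/macrophage co-cultures. Activity fitted in the positive direction against DMSO; parallel SRB staining (560 nm) gauges overt cytotoxicity.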

Read-out in test [1]: TIMP metallopeptidase inhibitor 2 (TIMP2), TIMP2 (gene 7077)
The test can be described thus: BSK_hDFCGF_TIMP2: BioMAP Diversity Plus: hDFCGF Assay for TIMP metallopeptidase inhibitor 2 (TIMP2) Biomarker Activity (AID 2284289). The note with it: primary human foreskin fibroblasts. Summed up:
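Primary human foreskin fibroblasts in the hDFCGF system, dosed for 24 h; TIMP-2 level measured by ELISA, fitted in the positive direction against DMSO; cytotoxicity checked in parallel by sulforhodamine B total protein staining.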

Read-out in test [2]: Interleukin-1 alpha (IL1a), IL1A (gene 3552)
The test can be described thus: BSK_IMphg_IL1a: BioMAP Diversity Plus: IMphg Assay for Interleukin-1 alpha (IL1a) Biomarker Activity (AID 2284290). Conditions: primary human endothelial cells with macrophages. Summed up:
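IL-1α is quantified by ELISA at 24 h in the endothelial/macrophage IMphg co-culture, with gain of signal fitted relative to DMSO. Parallel SRB total-protein staining flags overt toxicity.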

Read-out in test [3]: E-selectin (Homo sapiens) (UniProt P16581)
The test can be described thus: BSK_IMphg_ESelectin: BioMAP Diversity Plus: IMphg Assay for Eselectin Biomarker Activity (AID 2284291). The note with it: primary human endothelial cells with macrophages. The gist of the method:
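Analysed against DMSO baseline in the positive fitting direction, this endpoint is an ELISA read of E-selectin. It comes from human venular endothelial cells co-cultured with macrophages, sampled 24 h post-dose.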

Test [4] can be described thus: BSK_IMphg_SRB: Viability Assessment in the BioMAP Diversity Plus: IMphg Assay (AID 2284292).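 Note: measured one day after compound addition.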 The note with it: primary human endothelial cells with macrophages. The gist of the method:
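SRB viability endpoint: cultures of human endothelial cells plus macrophages fixed with 10% TCA, stained with 0.1% SRB, read at 560 nm 24 h post-dosing. Only gain-of-signal fitted, relative to DMSO.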

Read-out in test [5]: Macrophage colony-stimulating factor (MCSF), CSF1 (gene 1435)
The test can be described thus: BSK_IMphg_MCSF: BioMAP Diversity Plus: IMphg Assay for Macrophage colony-stimulating factor (MCSF) Biomarker Activity (AID 2284293). Conditions: primary human endothelial cells with macrophages. Summed up:
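M-CSF was measured by ELISA in human venular endothelial cell/macrophage co-cultures dosed for 24 hours. Sulforhodamine B staining of parallel cultures assessed cytotoxicity; data fitted against DMSO baseline.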

Read-out in test [6]: Interleukin-10 (IL10), IL10 (gene 3586)
Nature of the test: BSK_IMphg_IL10: BioMAP Diversity Plus: IMphg Assay for Interleukin-10 (IL10) Biomarker Activity (AID 2284294). Conditions: primary human endothelial cells with macrophages. The gist of the method:
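IL-10 read by ELISA after 24 h chemical exposure of primary human venular endothelial cell/macrophage cocultures, with DMSO as baseline. Parallel SRB staining (560 nm) gauged overt cytotoxicity.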

Test [7] in a line: BSK_IMphg_SRB.Mphg: Macrophage Viability Assessment in the BioMAP Diversity Plus: IMphg Assay (AID 2284295). The note with it: primary human endothelial cells with macrophages. Summed up:
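Cytotoxicity read-out: parallel cultures fixed with 10% TCA, stained with 0.1% sulforhodamine B, read at 560 nm. System combines venular endothelium and macrophages; sampled 24 h post-dosing, fitted positively relative to DMSO control.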

Read-out in test [8]: Thrombomodulin, THBD (gene 7056)
Nature of the test: BSK_LPS_Thrombomodulin: BioMAP Diversity Plus: LPS Assay for Thrombomodulin Biomarker Activity (AID 2284296). Conditions: primary human HUVEC with PBMC. The gist of the method:
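Thrombomodulin on the surface of LPS-activated endothelial/PBMC co-cultures was quantified by ELISA at 24 hours post-dosing, with DMSO as baseline. Parallel SRB total-protein staining flagged overt cytotoxicity.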

Read-out in a further test: CD69, CD69 (gene 969)
The test can be described thus: BSK_LPS_CD69: BioMAP Diversity Plus: LPS Assay for CD69 Biomarker Activity (AID 2284303). Conditions: primary human HUVEC with PBMC. Summed up:
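CD69 surface levels were read by ELISA after 24 h chemical treatment of an LPS-stimulated HUVEC plus PBMC co-culture; positive-direction fit against DMSO vehicle.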

Test [9] can be described thus: CCTE_Mundy_HCI_iCellGluta_NOG_NeuriteLength: CCTE's Neurite Outgrowth Assay in iCellGluta cells for Neurite Length, Mundy Lab (AID 2284318; active = hit-call score of the fitted dose curve at least 0.9, where 1 is the maximum). Summed up:
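Automated high-content imaging of betaIII-tubulin (Alexa Fluor-488) and Hoechst-stained cells gave neurite length, normalized to the DMSO baseline.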

A further test deals with TTR (gene 7276). The test can be described thus: CCTE_GLTED_hTTR_0.5uM: CCTE's human Transthyretin (hTTR) Inhibition Assay, with 0.5uM TTR, Great Lakes Toxicology and Ecology Division (GLTED) Lab (AID 2284320). Summed up: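 Probe (ANSA) displacement from 0.5 uM human transthyretin was followed by fluorescence (ex 380, em 475) after a 2 h incubation with chemical. Activity was scored as signal loss and fitted positively relative to DMSO.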

Test [10] in a line: CCTE_Mundy_HCI_iCellGluta_NOG_NeuronCount: CCTE's Neurite Outgrowth Assay in iCellGluta cells for Neuron Count, Mundy Lab (AID 2284340; active = hit-call score of the fitted dose curve at least 0.9, where 1 is the maximum;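 note: cells fixed about 48 h after compound addition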). Summed up:
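Neuron count read by automated high-content imaging of Hoechst 33342 and betaIII-tubulin/Alexa Fluor-488 labelling in human iPSC glutamatergic neurons. Activity fitted relative to DMSO.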

The nature of test [11]: CCTE_Mundy_HCI_iCellGluta_NOG_NeuriteCount: CCTE's Neurite Outgrowth Assay in iCellGluta cells for Neurite Count, Mundy Lab (AID 2284342; active = hit-call score of the fitted dose curve at least 0.9, where 1 is the maximum;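 note: chemical exposure about 48 hours starting 2 hours after plating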).
Test [12] can be described thus: Tanguay_ZF_120hpf_MO24: Oregon State University Tanguay Lab 24 Hour Post-fertilization zebrafish Assay for Mortality (AID 2284389). Summed up:
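Embryo death at 24 hpf was recorded as present or absent in Tropical 5D zebrafish, dechorionated at 4 hpf and dosed statically from 6 hpf (28C, 0.64% DMSO); 5 uM trimethyltin chloride served as positive control.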

Another test relates to IYD (gene 389434). The test can be described thus: CCTE_GLTED_hIYD: CCTE's human Iodotyrosine Deiodinase (xIYD) Inhibition Assay, Great Lakes Toxicology and Ecology Division (GLTED) Lab (AID 2284317; active = hit-call score of the fitted dose curve at least 0.9, where 1 is the maximum;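 note: cell-free human IYD enzyme made in baculovirus insect cells; iodide freed from monoiodotyrosine measured by cerium arsenite color change at 420 nm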). Summed up: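 Iodide liberated from monoiodotyrosine by baculovirus-expressed human IYD over 3 h was determined colorimetrically (Sandell-Kolthoff, 420 nm) after Dowex separation; inhibition is loss of signal versus DMSO.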

The nature of test [13]: CCTE_Deisenroth_5AR_NBTE_donor: CCTE's 5alpha-reductase NanoBRET Target Engagement Assay […], Deisenroth Lab (AID 2284319). Conditions: actives raise or lower the signal. The gist of the method:
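HEK293T cells were reverse transfected with an SRD5A2-NanoLuc vector for 20 h, exposed to test chemical (8 points, 10 nM - 29.9 uM) for 3 h, then testosterone tracer for 2 h more. Donor luminescence (460 nm) was read; bidirectional fit versus DMSO.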

The subject of a further test is SRD5A2 (gene 6716). The test can be described thus: CCTE_Deisenroth_5AR_NBTE_ratio: CCTE's 5alpha-reductase NanoBRET Target Engagement Assay - Ratio, Deisenroth Lab (AID 2284322). The note with it: actives raise or lower the signal. The gist of the method:
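SRD5A2-NanoLuc HEK293T; cmpd 10 nM-29.9 uM, 3 h preinc + testosterone tracer 2 h; NanoBRET ratio 650/460; bidirectional fit vs DMSO.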

A short description of test [14]: CCTE_Deisenroth_5AR_NBTE_acceptor: CCTE's 5alpha-reductase NanoBRET Target Engagement Assay - Autofluorescence Screen, Deisenroth Lab (AID 2284321).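 Note: compound fluorescence in the acceptor channel under 460 nm excitation flags autofluorescence artifacts.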 The note with it: actives raise or lower the signal. The gist of the method:
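Using three independent plate-reader runs, nominal 100 uM chemicals were checked for intrinsic fluorescence (ex 460 nm). DMSO defined the baseline for bidirectional fitting.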

The test system of another test is SERPINA7 (gene 6906). Nature of the test: CCTE_GLTED_hTBG: CCTE's human Thyroxine-binding Globulin (TBG) Inhibition Assay, Great Lakes Toxicology and Ecology Division (GLTED) Lab (AID 2284343; active = hit-call score of the fitted dose curve at least 0.9, where 1 is the maximum;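 note: active chemicals lower fluorescence versus DMSO baseline by displacing probe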). The gist of the method: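 Steps: combine TBG with chemical; incubate 2 hours so that disruptors release ANSA; record fluorescence (380 ex, 475 em). Loss of signal was fitted against DMSO controls.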

Chain of E-selectin (Homo sapiens) (P16581 whole entry, looked up): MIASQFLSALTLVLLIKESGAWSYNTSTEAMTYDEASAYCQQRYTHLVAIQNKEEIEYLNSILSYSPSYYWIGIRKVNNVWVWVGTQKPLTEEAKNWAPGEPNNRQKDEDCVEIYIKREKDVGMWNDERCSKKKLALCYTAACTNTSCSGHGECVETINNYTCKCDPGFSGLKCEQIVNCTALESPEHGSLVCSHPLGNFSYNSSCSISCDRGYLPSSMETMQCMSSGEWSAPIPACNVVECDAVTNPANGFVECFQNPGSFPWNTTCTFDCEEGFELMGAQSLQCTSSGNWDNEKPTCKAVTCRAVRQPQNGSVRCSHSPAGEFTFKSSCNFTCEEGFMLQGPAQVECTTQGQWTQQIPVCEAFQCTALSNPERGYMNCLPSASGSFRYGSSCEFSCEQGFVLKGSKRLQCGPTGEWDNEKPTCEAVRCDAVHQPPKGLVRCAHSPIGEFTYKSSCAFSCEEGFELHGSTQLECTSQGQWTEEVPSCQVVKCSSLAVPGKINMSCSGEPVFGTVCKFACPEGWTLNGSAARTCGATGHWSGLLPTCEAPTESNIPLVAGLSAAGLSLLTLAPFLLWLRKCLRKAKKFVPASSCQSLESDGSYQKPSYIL

As to `NC(=O)C(F)(F)C(F)(F)C(F)(F)C(F)(F)C(F)(F)C(F)(F)C(F)(F)F`, the outcome with CD40, CD40 (gene 958) is “inactive”; in test [1], “inactive”; in [2] it was “inactive”; in [3], “inactive”; in test [4], “inactive”; in test [5], “inactive”. The outcome in test [6] is “inactive”; in test [7], “inactive”; in test [8], “inactive”; in the test with CD69, CD69 (gene 969), “inactive”; in test [9], “inactive”; in test [10] it was “inactive”. The outcome in [11] was inactive. In addition, the figures for the AC50 (in the test with TTR (gene 7276); in [12]) were 5.65 µM (active) and 52.7 µM (active), respectively.
With `C=CC(=O)OCC(F)(F)C(F)(F)C(F)(F)COC(=O)C=C`, the AC50 was 22.6 µM (active) and 23.9 µM (active) in the test with CD40, CD40 (gene 958); 45 µM (active) in test [2]; 40 µM (active) and 33.5 µM (active) in test [3]; 43.8 µM (active) in test [4]; 38.3 µM (active) and 41.1 µM (active) in [6]; 39.4 µM (active) in [7]. In addition, the AC50 was 8.08 µM (active) and 7.99 µM (active) in test [8]; 15.9 µM (active) and 10.5 µM (active) in the test with CD69, CD69 (gene 969); 0.424 µM (active) in the test on TTR (gene 7276); 29.3 µM (active) in test [12]. In addition, the outcome in [1], in test [2], in [4], in [5], in test [7] and in test [10] was inactive. The result in test [11] was inactive.
For the compound `C=CC(=O)OCCC(F)(F)C(F)(F)C(F)(F)C(F)(F)F`, the outcome with CD40, CD40 (gene 958) is “inactive”; in test [1], “inactive”; in test [2], “inactive”; in [3], “inactive”; in test [4], “inactive”; in [5], “inactive”. Further, the outcome in [6] is “inactive”; in test [7], “inactive”; in test [8] it was “inactive”; in the test with CD69, CD69 (gene 969) it was “inactive”; in the test on TTR (gene 7276), “inactive”; in test [12], “inactive”. Besides, the AC50 in test [1] is 2.55 µM (active).
With `CCCCCCCCCCCCCC[P+](CCCC)(CCCC)CCCC`, the figures for the AC50 (with IYD (gene 389434); in test [13]; in the test on SRD5A2 (gene 6716)) were 97.6 µM (active), 13.1 µM (active) and 22.9 µM (active), respectively.
On to `CCCCCCCC/C=C\CCCCCCCC(=O)OCC(O)CO` (stereo not drawn), for which the AC50 in the test on IYD (gene 389434) is 68.1 µM (active).
In the case of `CCN=C1C=CC(=C(c2ccc(N(CC)CC)cc2)c2ccc(N(CC)CC)cc2)c2ccccc21`, the AC50 in [1] is 677 nM (active) and 195 nM (active); with CD69, CD69 (gene 969), 1.16 µM (active) and 1.01 µM (active); in [13], 6.95 µM (active); in test [14], 2.24 µM (active); in the test with SRD5A2 (gene 6716), 0.166 µM (active); in the test on SERPINA7 (gene 6906) it was 4.51 µM (active). For the same compound, the outcome in [8] was inactive.
For the compound `CCOC(=O)CC(=O)C(F)(F)C(F)(F)F`, the outcome is “inactive” with CD40, CD40 (gene 958); “inactive” in test [1]; “inactive” in [2]; “inactive” in test [3]; “inactive” in test [4]; “inactive” in test [5]. Besides, the outcome in [6] is “inactive”; in test [7] it was “inactive”; in test [8] it was “inactive”; with CD69, CD69 (gene 969), “inactive”; in test [12], “inactive”. In addition, the concentration at half-maximal activity (AC50) in the test with TTR (gene 7276) is 49.8 µM (active).

(Values after PubChem BioAssay (EPA / NIEHS).)
